# Publication PMC12864922, “TDP-43 directly inhibits mRNA accumulation in neurites through modulation of mRNA stability”
# Whole data set: some 9,900 sequences, median “r (bound/input frequency ratio)” near 0.7, cut for the highest 2% near 6.5. The sample holds the highest values, similar sequences and a random draw of the others, so the mix is not that of the screen.
# B1: ENSMUSG00000029636.74|Wasf3 (ssRNA)
# RNA: GGGAGUUCUACAGUCCGACGAUCGCUUCGAUAUCCGCAUGCUACCCACGUCAGCUCUCUGCAAGAUCACUGGCUGUGUGUCUCAGUGAUGUCUUCCAACCAGUGGGUGAUACGUUUUCCUGUUUCUUCCCUUUGCAAAUUGAAUUCCAGGUAGAUAUGGUUGUAGAGGGGAAAGUUUAACAAAUCAGAAUGAAAUGUUUGUCUGUUUGCACACUGGGCCUGGUGGCCUCCAAGGAAAUGUGUACGAUCGUUUGCUUUCUCUAUCUUGGCGCUUGCAACCGAGAGCGGCCAUUUUUAUGAGGGGCUCUUGCGGUCGCACUAGUGUGGAAUUCUCGGGUGUCAAGG
# B2: ENSMUSG00000004113.257|Cacna1b|213:217 (ssRNA)
# RNA: GGGAGUUCUACAGUCCGACGAUCGCUUCGAUAUCCGCAUGCUAGAUGCUGAAGAGUGCAAAACGCUAGCAAAGAAGAGGCUGGGGUUAGAGGAAGAAGCCCGCACUGGCCGUGUUACAAGAAACUGGCAGGAAGGAAAUGGCCCUGGAACAGGCCAGGUGCCUAGAGCUAAGUCAGGCCCCUGGCUUAGCACUAGAAAAAAUAAAACCUCAUGGCUGCUUUGCAAAGGGAAAACCCAUGCUCAGGAAGGUGUUCACACACCACAGAUAGCUGGGAGGCCACGAGAGAAAGGUUGCACACAGACCUCUUGCGGUCGCACUAGUGUGGAAUUCUCGGGUGUCAAGG
# B3: ENSMUSG00000028439.88|Fam219a (ssRNA)
# RNA: GGGAGUUCUACAGUCCGACGAUCGCUUCGAUAUCCGCAUGCUAGGAAAGGGGUUUUGAGAAGAAAAGGAUCCAAGCAAUGGGGGCAGUUCUCACACCUCAGAGCCCCUCUCCCCAAACCCUGUGCCAGCCCAUAUACCUAUUUGUGUUUUCCCCUCAUCUCCAGAUGGGAAGCCUGGCAGCGCUGUCCAAAGGGAUACUGUCUCUCCAUUAGAUAACUCCUUCCACUGUCUCCCUCCCCCGCUUUCUUACUUUCUGAGGGUUGGGAAGGUAAGAUGGGCCUUAGAGAGAAGCCAGGUUUGGGGCUCUUGCGGUCGCACUAGUGUGGAAUUCUCGGGUGUCAAGG
# B4: ENSMUSG00000031028.91|Tub (ssRNA)
# RNA: GGGAGUUCUACAGUCCGACGAUCGCUUCGAUAUCCGCAUGCUACAAGCUGUAUGUAGAAAAAGCUCUGGUGGUCAGCAGAAAGCACUCCCACUUCAAAAGGGCCCAUUAGGCCCAAAGGGGGUUAGGAGUGGUAGGGAUAGGUGCGUGGCAGGUCCCUGCUAGGAUUGCAGGGGCCUGGCCAUGUGUAUUAGCUGGAGGCUUAGAAUGCUAGCUCAUUUGUUGCUACAGAUUUGCCCAGUGCUUGCACACGUAAGAACCCAGCUCUCAAGGCCAAAUAUCUGAGUGGAUGGGGAUGAUAGGAGCUCUUGCGGUCGCACUAGUGUGGAAUUCUCGGGUGUCAAGG
# B5: ENSMUSG00000031028.31|Tub|122:126 (ssRNA)
# RNA: GGGAGUUCUACAGUCCGACGAUCGCUUCGAUAUCCGCAUGCUACUGCCUGCCAAGACAGCCCUGCCUACCCUCUGUUCAUAGGCCCUCUAUGGGCUUUCUGGCCUUACCAACCAGAGACUGGCUGCUCUGCCUCUGCUGCUGAAGCAGGGGGGACAGCAAAUGGCAUACACAGGAGAAGAAUAUUUCUGUGCCCCAAGGUCAACACACAUGCCCAGUCCUGGGUCAGUCCCCUGCUGCAGUGGUGUUAUCACACCGGAAAGCCUCUUCACCUGGAGGUACAGAGGGAGAGGAAGCACAAGCCUCUCUUGCGGUCGCACUAGUGUGGAAUUCUCGGGUGUCAAGG
# B6: ENSMUSG00000042529.154|Kcnj12 (ssRNA)
# RNA: GGGAGUUCUACAGUCCGACGAUCGCUUCGAUAUCCGCAUGCUAAACACCAGAGUGGGUGCUUCUUAGAAAAGGACACUCAGGAAAUUAGUAUGGGGUCUGGGUCCCACAUCCCCAGGAAGUGGGUCAGCCCCACGUCCCCCGCUGGACUCACAGCUUGAGUUGUGCCUUAGAGACUCUGGUUGUCUGGCUUCCGUCAUUUCUGGUUUUCUCAGACUUGUUUAAUCUUUCCCUACUGCCCUAAGUCCACUCAUGAAGCUCCCCAGGCCCUUCUGAGAUUGCAGAGGCUGCUUGCUCAUAGCCAUCUCUUGCGGUCGCACUAGUGUGGAAUUCUCGGGUGUCAAGG
# B7: ENSMUSG00000061578.1390|Ksr2|74:78;177:181 (ssRNA)
# RNA: GGGAGUUCUACAGUCCGACGAUCGCUUCGAUAUCCGCAUGCUACUUUGUAAAUGAUUCUGUUGCCUUUUUCUAAACACAAAGUAUAUAUACCUAUAAAUGCUAUAUAUAUUAUAUAACACAAUAUACAUAAAGACUACUUCUUGUACAGCCCUCCACGGACCUCAGGCCCACUGUUUUCUCCAUGUCUGUCUGUACUGACUGUUGCAGAAUGAGCUGAUCAUACAUCUUGAUUCUCCAUUUUCCUUCUGGACCACAUGUCUCUUCCUUUUCCUUUUUAGAUCUGUCUUGCUCUCUGUCUCUCUCUCUUGCGGUCGCACUAGUGUGGAAUUCUCGGGUGUCAAGG
# B8: ENSMUSG00000022095.44|Fam160b2 (ssRNA)
# RNA: GGGAGUUCUACAGUCCGACGAUCGCUUCGAUAUCCGCAUGCUACUGGCUCCUAAGGCAGUGGUAUUCUUGGAGCCUUUUAGAGGAGCUAGAGGAUGGCCAGUGAGCGCCUAGAUGCUGCCCUGCAUGUGUUGCGUGACUAUCUCUGCUAUAUUGUGACCAGGGCCACAACAUGAGACAACUCCAGGGGCCAGGGAGAUGAACUGCUGUCUUUGAGGCUGGCUAAAAAAACAAUCCAGUCCAGAGAGAUGGGGAGGGGGGGAGCAAGAACCCUGUCUGUUACAUUAGGUAUCAUGGAAGCUGCUCUCUUGCGGUCGCACUAGUGUGGAAUUCUCGGGUGUCAAGG
# B9: ENSMUSG00000029636.316|Wasf3 (ssRNA)
# RNA: GGGAGUUCUACAGUCCGACGAUCGCUUCGAUAUCCGCAUGCUAUGGCAAAACUUUUUUUGGUAAGGUCCUUAUGCUCUCAGGGUGGAGGGAAGACAUUAAAGCUACGCAGCCAUUGUCAGGAUUUUUUCUACUGAUGUCACAUCAGAAUAUAACUAGUGGCUCCUUACUCACAAAUGUUCACGAGCUUCUCCGUUGUCACUUGUCCUGUAGUUUUGCCAACAAGUUAAUUUUAGUUUGAUUUUAUAGCUAGAGAGAAAGCUUUUGCCCGUUGCAUUCUGUAACCUUCAAAAGAAUGAGAAACGCUCUUGCGGUCGCACUAGUGUGGAAUUCUCGGGUGUCAAGG
# Target: TDP-43 (Homo sapiens, UniProt Q13148 1-414)
# Experiment: RNA Bind-n-Seq with designed 260-mer pool; 25 mM Tris-HCl, 150 mM KCl, 3 mM MgCl2, BSA (printed 500 mg/mL), 20 units/mL SUPERase IN; pH not stated; 500 nM RNA pool, 1 h, 4 C; TDP-43 5, 50, 500 nM; high values mean tight binding
# Conditions: protein: recombinant; tags: SBP (GST cleaved off with PreScission; pGEX-GST-SBP)
# Method in brief: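 An in vitro-transcribed pool of 260-nt 3′ UTR oligos (500 nM) was incubated for 1 h at 4 °C with recombinant SBP-tagged TDP-43 at 5, 50 or 500 nM held on streptavidin beads. The buffer contained 25 mM Tris-HCl, 150 mM KCl, 3 mM MgCl2, BSA and SUPERase IN. Biotin-eluted bound RNA was sequenced, and binding, R, is each oligo's normalized read abundance in the bound sample over that in input.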
# Sequence of TDP-43 (Q13148 whole entry): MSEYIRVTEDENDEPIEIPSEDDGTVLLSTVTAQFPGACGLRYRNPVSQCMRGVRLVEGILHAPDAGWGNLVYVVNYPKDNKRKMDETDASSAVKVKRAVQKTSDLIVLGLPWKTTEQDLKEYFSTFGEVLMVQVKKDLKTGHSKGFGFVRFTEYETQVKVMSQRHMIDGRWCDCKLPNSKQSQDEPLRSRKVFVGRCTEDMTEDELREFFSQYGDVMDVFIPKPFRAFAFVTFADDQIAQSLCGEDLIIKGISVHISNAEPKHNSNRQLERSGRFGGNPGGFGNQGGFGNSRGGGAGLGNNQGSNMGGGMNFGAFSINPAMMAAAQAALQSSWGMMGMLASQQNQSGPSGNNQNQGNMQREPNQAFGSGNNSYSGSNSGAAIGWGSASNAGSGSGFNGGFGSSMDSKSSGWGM
row,Binder,binding signal
1,B1,2.22 R (bound/input frequency ratio)
2,B2,0.718 R (bound/input frequency ratio)
3,B3,0.765 R (bound/input frequency ratio)
4,B4,5.97 R (bound/input frequency ratio)
5,B5,0.475 R (bound/input frequency ratio)
6,B6,0.462 R (bound/input frequency ratio)
7,B7,0.257 R (bound/input frequency ratio)
8,B8,1.48 R (bound/input frequency ratio)
9,B9,0.157 R (bound/input frequency ratio)
